From publication PMC8384837, “Expanding the binding specificity for RNA recognition by a PUF domain”
Numbering of substitutions follows the chain as printed.

Key:
Assay in all cases: yeast three-hybrid, YBZ-1, SC-Leu-His + 0.5 mM 3-AT, 4 days
Settings in all cases: tags: N-Gal4 AD-HA kept; label: inside an RPR1-promoter hybrid RNA with tandem MS2 sites; ssRNA
PUM1 PUF domain R8-KHF = PUM1 PUF domain R8-KHF (Homo sapiens, UniProt Q14671 828-1176, N1122K;Y1123H;Q1126F)
In short: (§1)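 The interaction score is the log change in variant frequency from input to selection. Scores were computed in log2 with a pseudocount of 1 for absent variants, using Illumina sequencing of PCR-amplified repeat regions. The input came from four days on SC-Leu and the selection from four days on SC-Leu-His + 0.5 mM 3-AT. The cells were strain YBZ-1 (LexA–MS2 coat fusion, HIS3 reporter) co-expressing Pumilio-1 PUF domain libraries and matching RNA elements from a centromeric plasmid.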

[1] = target: T1, PUM1 PUF domain R1-QFR R2-VFQ R6-SWD (Homo sapiens, UniProt Q14671 828-1176, S863Q;R864F;Q867R;N899V;Y900F;N1043S;Y1044W;Q1047D)
T1 sequence: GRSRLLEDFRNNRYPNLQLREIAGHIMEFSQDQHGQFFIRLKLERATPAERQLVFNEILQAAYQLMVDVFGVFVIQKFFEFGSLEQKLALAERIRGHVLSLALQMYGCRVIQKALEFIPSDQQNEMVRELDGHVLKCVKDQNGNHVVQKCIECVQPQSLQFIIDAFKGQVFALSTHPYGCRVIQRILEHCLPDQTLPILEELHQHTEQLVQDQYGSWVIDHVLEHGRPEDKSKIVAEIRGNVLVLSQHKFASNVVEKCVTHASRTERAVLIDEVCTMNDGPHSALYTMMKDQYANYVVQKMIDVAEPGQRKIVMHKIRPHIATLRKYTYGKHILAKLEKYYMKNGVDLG
In short: as §1

PUM1 PUF domain R6-RYG = target: T2, PUM1 PUF domain R6-RYG (Homo sapiens, UniProt Q14671 828-1176, N1043R;Q1047G)
T2 sequence: T1 sequence with Q36S, F37R, R40Q, V72N, F73Y, S216R, W217Y, D220G
In short: as §1

PUM1 PUF domain R6-AWV = target: T3, PUM1 PUF domain R6-AWV (Homo sapiens, UniProt Q14671 828-1176, N1043A;Y1044W;Q1047V)
T3 sequence: T1 sequence with Q36S, F37R, R40Q, V72N, F73Y, S216A, D220V
In short: as §1

PUM1 PUF domain R8-RRY = PUM1 PUF domain R8-RRY (Homo sapiens, UniProt Q14671 828-1176, N1122R;Y1123R;Q1126Y)
In short: as §1

[2] = target: PUM1 PUF domain R3-THE R4-TFR R7-NPG (Homo sapiens, UniProt Q14671 828-1176, C935T;R936H;Q939E;N971T;H972F;Q975R;S1079N;N1080P;E1083G)
In short: as §1

PUM1 PUF domain R3-KPG = PUM1 PUF domain R3-KPG (Homo sapiens, UniProt Q14671 828-1176, C935K;R936P;Q939G)
In short: as §1

PUM1 PUF domain R5-RSN = PUM1 PUF domain R5-RSN (Homo sapiens, UniProt Q14671 828-1176, C1007R;R1008S;Q1011N)
In short: as §1

PUM1 PUF domain R5-RAI = PUM1 PUF domain R5-RAI (Homo sapiens, UniProt Q14671 828-1176, C1007R;R1008A;Q1011I)
In short: as §1

PUM1 PUF domain R2-KLV = PUM1 PUF domain R2-KLV (Homo sapiens, UniProt Q14671 828-1176, N899K;Y900L;Q903V)
In short: as §1

PUM1 PUF domain R7-LYW = PUM1 PUF domain R7-LYW (Homo sapiens, UniProt Q14671 828-1176, S1079L;N1080Y;E1083W)
In short: as §1

PUM1 PUF domain R4-GHW = PUM1 PUF domain R4-GHW (Homo sapiens, UniProt Q14671 828-1176, N971G;Q975W)
In short: as §1

PUM1 PUF domain R4-WGV = PUM1 PUF domain R4-WGV (Homo sapiens, UniProt Q14671 828-1176, N971W;H972G;Q975V)
In short: as §1

PUM1 PUF domain R3-DNE = PUM1 PUF domain R3-DNE (Homo sapiens, UniProt Q14671 828-1176, C935D;R936N;Q939E)
In short: as §1

PUM1 PUF domain R3-YRG = PUM1 PUF domain R3-YRG (Homo sapiens, UniProt Q14671 828-1176, C935Y;Q939G)
In short: as §1

PUM1 PUF domain R4-CMN = PUM1 PUF domain R4-CMN (Homo sapiens, UniProt Q14671 828-1176, N971C;H972M;Q975N)
In short: as §1

PUM1 PUF domain R6-DWG = target: T4, PUM1 PUF domain R6-DWG (Homo sapiens, UniProt Q14671 828-1176, N1043D;Y1044W;Q1047G)
T4 sequence: T1 sequence with Q36S, F37R, R40Q, V72N, F73Y, S216D, D220G
In short: as §1

PUM1 PUF domain R6-LFC = target: T5, PUM1 PUF domain R6-LFC (Homo sapiens, UniProt Q14671 828-1176, N1043L;Y1044F;Q1047C)
T5 sequence: T1 sequence with Q36S, F37R, R40Q, V72N, F73Y, S216L, W217F, D220C
In short: as §1

PUM1 PUF domain R8-KYP = PUM1 PUF domain R8-KYP (Homo sapiens, UniProt Q14671 828-1176, N1122K;Q1126P)
In short: as §1

PUM1 PUF domain R4-RGY = PUM1 PUF domain R4-RGY (Homo sapiens, UniProt Q14671 828-1176, N971R;H972G;Q975Y)
In short: as §1

Sequence of PUM1 PUF domain R5-RAI (Q14671 828-1176 C1007R/R1008A/Q1011I): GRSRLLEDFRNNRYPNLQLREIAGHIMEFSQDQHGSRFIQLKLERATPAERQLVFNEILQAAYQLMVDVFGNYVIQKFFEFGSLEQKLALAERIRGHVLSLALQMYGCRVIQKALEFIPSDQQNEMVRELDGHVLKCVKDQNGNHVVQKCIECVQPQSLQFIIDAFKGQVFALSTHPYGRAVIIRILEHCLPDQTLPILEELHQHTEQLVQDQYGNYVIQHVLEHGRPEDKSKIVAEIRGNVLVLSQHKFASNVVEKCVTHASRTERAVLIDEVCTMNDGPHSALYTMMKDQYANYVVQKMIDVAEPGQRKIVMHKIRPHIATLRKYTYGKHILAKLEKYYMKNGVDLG
Sequence of PUM1 PUF domain R3-DNE (Q14671 828-1176 C935D/R936N/Q939E): as the sequence (Q14671 828-1176 C1007R/R1008A/Q1011I) above, with C108D, R109N, Q112E, R180C, A181R, I184Q counted along it
Sequence of PUM1 PUF domain R3-THE R4-TFR R7-NPG (Q14671 828-1176 C935T/R936H/Q939E/N971T/H972F/Q975R/S1079N/N1080P/E1083G): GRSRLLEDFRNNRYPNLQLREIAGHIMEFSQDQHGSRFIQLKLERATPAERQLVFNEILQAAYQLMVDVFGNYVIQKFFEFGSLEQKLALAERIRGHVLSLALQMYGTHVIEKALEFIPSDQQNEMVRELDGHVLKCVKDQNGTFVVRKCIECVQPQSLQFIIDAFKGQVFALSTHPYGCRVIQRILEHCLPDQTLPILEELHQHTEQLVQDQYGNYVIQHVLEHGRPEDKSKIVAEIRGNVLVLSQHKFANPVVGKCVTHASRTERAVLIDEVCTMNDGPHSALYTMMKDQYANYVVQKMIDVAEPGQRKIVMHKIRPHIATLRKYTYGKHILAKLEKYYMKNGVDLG
Sequence of PUM1 PUF domain R3-YRG (Q14671 828-1176 C935Y/Q939G): as the sequence (Q14671 828-1176 C1007R/R1008A/Q1011I) above, with C108Y, Q112G, R180C, A181R, I184Q counted along it

## GGCUAGAACUAGUGGAUCCCCCGGCGCCCGGCGGCUCGAGCCCGGGUAAGGGUAAAUAGUCUGCAUGCCGCCGGGCGCCAUGCCUGCAGGUCGACUCUAGAAAACAUG
PUM1 PUF domain R8-KHF
  binding signal: 2.25 log2 enrichment (interaction score)

## GGCUAGAACUAGUGGAUCCCCCGGCGCCCGGCGGCUCGAGCCCGGGUAAGUGGAAAACGUCUGCAUGCCGCCGGGCGCCAUGCCUGCAGGUCGACUCUAGAAAACAUG
[1]
  binding signal: 5 log2 enrichment (interaction score)

## GGCUAGAACUAGUGGAUCCCCCGGCGCCCGGCGGCUCGAGCCCGGGUAAGUGAAAAUAGUCUGCAUGCCGCCGGGCGCCAUGCCUGCAGGUCGACUCUAGAAAACAUG
PUM1 PUF domain R6-RYG
  binding signal: 0.78 log2 enrichment (interaction score)
PUM1 PUF domain R6-AWV
  binding signal: 2.78 log2 enrichment (interaction score)

## GGCUAGAACUAGUGGAUCCCCCGGCGCCCGGCGGCUCGAGCCCGGGUAAGCGUAAAUAGUCUGCAUGCCGCCGGGCGCCAUGCCUGCAGGUCGACUCUAGAAAACAUG
PUM1 PUF domain R8-RRY
  binding signal: 2.72 log2 enrichment (interaction score)

## GGCUAGAACUAGUGGAUCCCCCGGCGCCCGGCGGCUCGAGCCCGGGUAAGUUUACGUAGUCUGCAUGCCGCCGGGCGCCAUGCCUGCAGGUCGACUCUAGAAAACAUG
[2]
  binding signal: 5.28 log2 enrichment (interaction score)

## GGCUAGAACUAGUGGAUCCCCCGGCGCCCGGCGGCUCGAGCCCGGGUAAGUGUAAUUAGUCUGCAUGCCGCCGGGCGCCAUGCCUGCAGGUCGACUCUAGAAAACAUG
PUM1 PUF domain R3-KPG
  binding signal: 4.43 log2 enrichment (interaction score)

## GGCUAGAACUAGUGGAUCCCCCGGCGCCCGGCGGCUCGAGCCCGGGUAAGUGUUAAUAGUCUGCAUGCCGCCGGGCGCCAUGCCUGCAGGUCGACUCUAGAAAACAUG
PUM1 PUF domain R5-RSN
  binding signal: 3.26 log2 enrichment (interaction score)
PUM1 PUF domain R5-RAI
  binding signal: 2.49 log2 enrichment (interaction score)

## GGCUAGAACUAGUGGAUCCCCCGGCGCCCGGCGGCUCGAGCCCGGGUAAGUGUAAAGAGUCUGCAUGCCGCCGGGCGCCAUGCCUGCAGGUCGACUCUAGAAAACAUG
PUM1 PUF domain R2-KLV
  binding signal: 6.33 log2 enrichment (interaction score)

## GGCUAGAACUAGUGGAUCCCCCGGCGCCCGGCGGCUCGAGCCCGGGUAAGUUUAAAUAGUCUGCAUGCCGCCGGGCGCCAUGCCUGCAGGUCGACUCUAGAAAACAUG
PUM1 PUF domain R7-LYW
  binding signal: 4.45 log2 enrichment (interaction score)

## GGCUAGAACUAGUGGAUCCCCCGGCGCCCGGCGGCUCGAGCCCGGGUAAGUGUACAUAGUCUGCAUGCCGCCGGGCGCCAUGCCUGCAGGUCGACUCUAGAAAACAUG
PUM1 PUF domain R4-GHW
  binding signal: 4.34 log2 enrichment (interaction score)
PUM1 PUF domain R4-WGV
  binding signal: 3.2 log2 enrichment (interaction score)

## GGCUAGAACUAGUGGAUCCCCCGGCGCCCGGCGGCUCGAGCCCGGGUAAGUGUAUAUAGUCUGCAUGCCGCCGGGCGCCAUGCCUGCAGGUCGACUCUAGAAAACAUG
PUM1 PUF domain R4-GHW
  binding signal: 4.35 log2 enrichment (interaction score)
PUM1 PUF domain R4-WGV
  binding signal: 3.61 log2 enrichment (interaction score)

## GGCUAGAACUAGUGGAUCCCCCGGCGCCCGGCGGCUCGAGCCCGGGUAAGUGUCAAUAGUCUGCAUGCCGCCGGGCGCCAUGCCUGCAGGUCGACUCUAGAAAACAUG
PUM1 PUF domain R5-RSN
  binding signal: 3.76 log2 enrichment (interaction score)
PUM1 PUF domain R5-RAI
  binding signal: 0.78 log2 enrichment (interaction score)

## GGCUAGAACUAGUGGAUCCCCCGGCGCCCGGCGGCUCGAGCCCGGGUAAGUGUAAGUAGUCUGCAUGCCGCCGGGCGCCAUGCCUGCAGGUCGACUCUAGAAAACAUG
PUM1 PUF domain R3-DNE
  binding signal: 3.35 log2 enrichment (interaction score)
PUM1 PUF domain R3-YRG
  binding signal: 3.84 log2 enrichment (interaction score)

## GGCUAGAACUAGUGGAUCCCCCGGCGCCCGGCGGCUCGAGCCCGGGUAAGUGUAAAUAGUCUGCAUGCCGCCGGGCGCCAUGCCUGCAGGUCGACUCUAGAAAACAUG
PUM1 PUF domain R4-GHW
  binding signal: 5.62 log2 enrichment (interaction score)
PUM1 PUF domain R4-CMN
  binding signal: 3.59 log2 enrichment (interaction score)
PUM1 PUF domain R6-RYG
  binding signal: 2.84 log2 enrichment (interaction score)
PUM1 PUF domain R8-RRY
  binding signal: 0.87 log2 enrichment (interaction score)
PUM1 PUF domain R4-WGV
  binding signal: 3.11 log2 enrichment (interaction score)
PUM1 PUF domain R6-DWG
  binding signal: 4.07 log2 enrichment (interaction score)
PUM1 PUF domain R6-LFC
  binding signal: 3.09 log2 enrichment (interaction score)
PUM1 PUF domain R5-RSN
  binding signal: 0.8 log2 enrichment (interaction score)
PUM1 PUF domain R8-KYP
  binding signal: 4.91 log2 enrichment (interaction score)
PUM1 PUF domain R4-RGY
  binding signal: 5.07 log2 enrichment (interaction score)
